From PubChem BioAssay (NCATS) come the findings set out here.

Some of the results follow. Inconclusive results are not listed. Calls of active or inactive are those of the source. The call rests on the fitted dose curve; in most records, active means well fitted inhibition curve with a large enough effect; inconclusive means small, poorly fitted or top-dose-only effect; inactive means flat fitted curve, though single readings scatter.

In the assay the target is Fructose-bisphosphate aldolase (Giardia intestinalis (strain ATCC 50803 / WB clone C6)) (UniProt A8B2U2). Briefly: qHTS Assay for Inhibitors of Fructose-1,6-bisphosphate Aldolase from Giardia Lamblia: Primary screen confirmation (AID 2787).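 Further: aldolase product measured through coupled diaphorase step turning resazurin into fluorescent resorufin; nearly all actives have a fitted effect of over 45% in size.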 Particulars: purified Giardia aldolase enzyme activity; series mostly up to 57.5 µM. An excerpt: NIH Chemical Genomics Center [NCGC]
Chain of Fructose-bisphosphate aldolase (Giardia intestinalis (strain ATCC 50803 / WB clone C6)) (A8B2U2 whole entry, looked up): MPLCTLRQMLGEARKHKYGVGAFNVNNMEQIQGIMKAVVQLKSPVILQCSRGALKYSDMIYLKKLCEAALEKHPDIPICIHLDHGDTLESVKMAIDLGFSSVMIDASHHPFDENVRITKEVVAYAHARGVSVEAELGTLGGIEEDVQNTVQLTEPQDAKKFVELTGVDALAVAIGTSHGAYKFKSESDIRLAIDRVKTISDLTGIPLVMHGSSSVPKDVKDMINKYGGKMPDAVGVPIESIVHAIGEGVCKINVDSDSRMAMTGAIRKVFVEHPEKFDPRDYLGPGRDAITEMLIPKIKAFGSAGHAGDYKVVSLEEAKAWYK
NIH Molecular Libraries Probe Production centers Network [MLPCN]
Assay Provider: Osnat Herzberg, University of Maryland
The objective of this project is to obtain compounds that inhibit Giardia lamblia growth. G. lamblia is a human pathogen which afflicts impoverished nations; it is the most common cause of outbreaks of diarrhea in the United States. During the course of our study of potential drug targets in Giardia, we have identified the Class II (Zn2+ functions in electrophilic catalysis) fructose-1,6-bisphosphate aldolase (FBPA) as an excellent candidate for drug targeting. FBPA is a key glycolytic pathway enzyme, essential for G. lamblia survival. The human FBPA belongs to the Class I aldolases, which have a different substrate binding site structure and a radically different catalytic mechanism (employing a lysine-Schiff base intermediate). Therefore, affinity-based or mechanism-based inhibitors of the Giardia FBPA are expected not to interfere with the catalytic function of the human FBPA.
A glyceraldehyde-3-phosphate dehydrogenase/triose phosphate isomerase/NAD/arsenate coupled assay was adapted to the 1536-well HTP format for use in the primary screen. This was done by coupling it to a diaphorase/resazurin/resorufin reaction that can be monitored by fluorescence (excitation, 544 nm; emission, 590 nm). Compounds identified in this screen will be further evaluated by coupling the glycerol-3-phosphate/triose phosphate isomerase/NADH assay to a phenazine methosulfate/tetranitroblue tetrazolium color reaction. False positives due to the dehydrogenases and diaphorase inhibition will be eliminated, and selectivity assay will triage inhibitors of mammalian triose phosphate isomerase and the Class I FBPA. G. lamblia FBPA inhibitors identified by the in vitro analyses will be examined for growth inhibition of Giardia trophozoites, and for cytotoxicity in human cells.
The present assay was used to confirm hits from the primary screen.
Step,Parameter,Value,Description
1,Enzyme reagent,2 uL,40 nM FBPA w/ 30uM ZnCl2
2,Compound,23 nL,3.68 nM-57.5 uM final concentration
3,Time,10 min,RT Incubation
4,Substrate/detection Reagent,2 uL,Substrate + enzyme coupling system + AmpLite Red kit
5,Time,20 min,RT Incubation
6,Detector,525 nm/598 nm (Fluorescence),ViewLux Fluorescence Read (Read 1)
1,Medium-binding black solid-bottom Kalypsys plates. FRD or Kalypsys dispenser, 2 uL of FBPA enzyme. Bottle kept at 4C.
2,Compound Library (10 mM ,1:5 dilution). Pin-transferred for a [final] range of 3.68 nM-57.5 uM.
4,FRD or Kalypsys dispenser, 2 uL of reaction mixture. Bottle kept at 4C and covered in foil to protect from light.
6,ViewLux Protocol 1194; Excitation filter wheel A (525/20 Pol; BODIPY TMR FP), Emission filter wheel B (598/25 S; BODIPY TMR FP S).
Keywords: Fructose-bisphosphate aldolase, FBPA , Giardia lamblia , Giardia, HTS, Inhibitors
(In general: In qHTS, concentration-response curves come from the screen itself.)
Turning to `Cc1nc2ccc(NC(=S)N3CCC(C)CC3)cc2nc1C`, the call was inactive. With `Cc1cc(C)c2c(=O)[nH]c(SCC(=O)Nc3ccc(Br)cc3)nc2n1`, the compound was called inactive. Consider `O=c1nc(N/N=C/c2ccco2)cn[nH]1`, for which the compound was called inactive. Under `CN1C(=O)/C(=C\c2ccc(-c3ccccc3)o2)SC1=S` stands “inactive”; under `O=C1CCCN1CCCNC(=S)Nc1ccc(F)c(Cl)c1`, “inactive”.

`CC(C)(c1ccccc1)c1ccc(OCCN2CCCC2)cc1`: the compound was called inactive. `CN1CCN(CCCCOc2ccccc2-c2ccccc2)CC1`: the compound was called inactive. Regarding `O=[N+]([O-])c1cc([N+](=O)[O-])c2cccnc2c1O`, the call was inactive.

With `Cc1cc(C)n(-c2ccc(Cl)c(C(=O)O)n2)n1`, the result was inactive. Under `CN(C)CCOc1ccc(Cl)cc1C(C)(C)C` stands “inactive”; under `Cc1cccc(-c2nnc(SCC(=O)O)n2Cc2ccccc2)c1`, “inactive”; under `O=C(NC(=S)Nc1ncccn1)c1ccccc1Br`, “inactive”. Turning to `Cc1cnc(NC(=O)c2ccccn2)s1`, the result was inactive.

On to `CCN(CC(=O)Nc1ccc(S(=O)(=O)N2CCCC2)cc1)CC(=O)Nc1cccc(OC)c1`, for which the result was inactive. On to `CCc1ccc2c(c1)C1(NN=C(c3ccccc3)S1)C(=O)N2` (stereo not given), for which the result was inactive. As for `O=C(CN1CCN(Cc2ccccc2)CC1)Nc1ccc(F)c(F)c1`, the call was inactive. On to `C=C(C)CNC(=S)N/N=C/c1ccccc1OCC(=O)O`, for which the result was inactive. In the case of `Clc1cccc(CN2COc3c(cc(Cl)c4cccnc34)C2)c1`, the compound was classed as inactive. In the case of `Cc1ccc(S(=O)(=O)NNC(=S)NC(C)(C)C)cc1`, the compound was called inactive. With `O=C(Nc1nnc(-c2ccco2)o1)c1ccc(S(=O)(=O)N2CCOCC2)cc1` the entry was “inactive”; with `Cc1ccc(C(=O)Nc2nnc(C3=COCCO3)o2)cc1C`, “inactive”; with `O=C(CSc1cccc[n+]1[O-])c1ccc(-c2ccccc2)cc1`, “inactive”. For the compound `C=CCNC(=S)/N=c1/ccccn1Cc1ccccc1`, the outcome was inactive.

For the compound `CC(=O)NC1CCN(CC(=O)Nc2nccs2)CC1`, the compound was called inactive.

`C/C(=N\NC(N)=S)c1cccnc1`: the compound was classed as inactive. With `Oc1[nH]c2ccc(Br)cc2c1N=Nc1nn[nH]n1` the entry was “inactive”. With `O=c1[nH]c(=S)[nH]c2[nH]c(=S)[nH]c12` the entry was “inactive”. Take `O=S(=O)(c1ccc(NC(=S)NN=C(C2CC2)C2CC2)cc1)N1CCOCC1`: the outcome was inactive. Under `CCN(CC(=O)NC(=O)NCc1ccccc1)Cc1nc2ccccc2c(=O)[nH]1` stands “inactive”; under `COCCN(C(=S)Nc1ccccc1OC)C1CCN(C(C)C)CC1`, “inactive”.

Turning to `O=C(O)Cn1c(Cc2ccccc2)nc2ccccc21`, the result was inactive.

Regarding `Cn1c(=O)[nH]c(=O)c2c1[nH]c(=S)n2Cc1ccccc1`, the call was inactive. As to `CCN1CCc2c(C#N)c(NCc3ccccc3)nc(NCCO)c2C1`, the compound was classed as inactive.

As for `Oc1ccc2ccccc2c1N=Nc1nccs1`, the result was inactive.

For `Cc1cccc(C)c1OCCN1CCOCC1`, the result was inactive.

Turning to `O=C(N/N=C/c1ccccn1)c1cccnc1`, the result was inactive. On to `CSc1n[nH]c(=S)n1N`, for which the compound was called inactive. Regarding `COc1ccc(Cl)cc1C(=O)NNC(=O)c1nc2nc(C)cc(C)n2n1`, the result was inactive. Under `COc1ccccc1CN1CCN(Cc2cc(OC)c(OC)cc2OC)CC1` stands “inactive”; under `COc1ccc(C(=O)NC(=S)N2CCCCC2c2cccnc2)cc1OC` (stereo not given), “inactive”.
